The list is not random: actives were taken first. Their share in the collection is about 18%.
TDP1 cell CPT – growth inhibition of DT40 Tdp1-/-;hTDP1 cells with camptothecin (screen for TDP1 inhibitors). actives 12% (n = 420,000). Potency, µM (titrated, usually from 46.2 µM), without a hit: top-dose activity change, negative = growth inhibition, usual class: inhibitors. AID 686979. chicken DT40 Tdp1-/-;hTDP1 cells + 20 nM CPT, ATP luminescence, 48 h; note: nearly all actives have a fitted effect of over 55% in size
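Chicken DT40 Tdp1-/- cells complemented with human TDP1, 400 cells/well, exposed to compounds plus 20 nM camptothecin for at least 48 h at 37 C; viability read as ATP content by CellTiter-Glo luminescence.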
TDP1 inh – inhibitors of human tyrosyl-DNA phosphodiesterase TDP1; Q9NUW8; recombinant TDP1, AlphaScreen DNA substrate cleavage; Potency, µM (doses to about 130 µM), without a hit: at the top dose activity change, negative = inhibition, actives largely listed as inhibitors; actives 0.28% (n = 350,000); note: nearly all actives have a fitted effect of over 40% in size
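AlphaScreen read-out: signal falls as enzyme removes the 3' tyrosine-FITC from a 5'-biotinylated DNA oligo (15 nM, 5 min, RT). Enzyme was E. coli-made recombinant Tdp1 at 1 nM, exposed to compound for 15 min beforehand; beads 10 ug/ml, 10 min.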
PLK1 PBD inh – inhibitors of human PLK1 polo-box domain binding; AID 720504; P53350; actives 2.8% (n = 360,000); Plk1 PBD binding of FITC phosphopeptide, fluorescence polarization; Potency, µM, for the others: max response, negative = inhibition, usual class: inhibitors; note: series mostly up to about 57 µM; nearly all actives have a fitted effect of over 65% in size
GCN5L2 inh – blocks human GCN5L2 histone acetyltransferase. Q92830. actives 0.21% (n = 390,000). GCN5L2 HAT assay, ThioGlo1 CoA-SH fluorescence. AID 504327. Potency, µM (titrated, usually from 58.9 µM), for inactives: top-dose activity change, negative = inhibition, actives largely listed as inhibitors
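Preincubate 20nM GCN5L2 with compound 15 min, RT → add 50uM ThioGlo1 + 75uM H3(1-25) + 70uM acetyl-CoA → read fluorescence 0 and 20 min. Primary qHTS; fluorescent artifacts likely.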
VDR inh – inhibitors of human vitamin D receptor | P11473 | VDR-SRC2-3 peptide fluorescence polarization, 2 h | actives 0.93% (n = 400,000) | AID 504847 | Potency, µM, without a hit: max response, negative = inhibition, hits mostly inhibitors
Target sequence (P11473 whole entry, looked up): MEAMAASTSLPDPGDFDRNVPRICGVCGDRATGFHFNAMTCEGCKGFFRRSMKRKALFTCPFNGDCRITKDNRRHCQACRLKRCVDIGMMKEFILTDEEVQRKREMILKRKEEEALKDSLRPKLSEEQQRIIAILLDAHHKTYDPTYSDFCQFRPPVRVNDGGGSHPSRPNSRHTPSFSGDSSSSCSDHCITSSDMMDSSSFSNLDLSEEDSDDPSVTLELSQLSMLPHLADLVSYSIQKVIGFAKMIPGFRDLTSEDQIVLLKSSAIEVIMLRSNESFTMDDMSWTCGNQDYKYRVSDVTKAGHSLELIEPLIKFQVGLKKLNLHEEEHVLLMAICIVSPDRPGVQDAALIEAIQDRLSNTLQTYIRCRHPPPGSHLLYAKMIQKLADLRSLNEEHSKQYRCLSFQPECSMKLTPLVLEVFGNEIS
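Inhibition of the VDR/SRC2-3 peptide interaction is quantified by fluorescence polarization. Compounds (23 nl, pintool) incubate with the reagents for 2 hours at ambient room temperature.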
TDP1 cell noCPT – qHTS for Inhibitors of human tyrosyl-DNA phosphodiesterase 1 (TDP1): qHTS in cells in absence of CPT. AID 686978, 2013. Potency, µM (series often up to 46.2 µM), inactives show at the top dose activity change, negative = growth inhibition, hits mostly inhibitors. actives 15% (n = 420,000). DT40 Tdp1-/- hTDP1 cells, no CPT, ATP luminescence, 48 h; note: nearly all actives have a fitted effect of over 55% in size
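Growth of hTDP1-complemented DT40 Tdp1-knockout cells is measured by ATP luminescence after at least 48 hr compound exposure at 37 °C, with DMSO substituting for the 20 nM CPT used in the parallel screen.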
* hit, by the source's call; ? = inconclusive; / = no result shown; [ ] = dose if it differs, or a comment. Calls come from the whole dose curve; as a rule, active = well fitted curve in the direction sought with a large enough effect; inconclusive = small, poorly fitted or top-dose-only effect, or another doubt; inactive = no such curve, though single readings can be large; an effect the other way counts as inactive or inconclusive. % is set by controls: 0 for no effect and ±100 for the full control effect; potency is the fitted concentration of half-maximal effect.

SMILES | TDP1 cell CPT | TDP1 inh | PLK1 PBD inh | GCN5L2 inh | VDR inh | TDP1 cell noCPT
CC1CCC(C(C)(C)O)CC2=C1CCC2C (stereo not drawn) | 2% | 15%[56.1 µM] | / | -5% | -1% | 18%
CCOC(=O)c1ccc2ncc(C(=O)OCC)c(Nc3ccc(N4CCOCC4)cc3)c2c1 | 10µM* | 11% | 4% | -7% | -2% | 6.5µM*
CCn1c(SCC(=O)N2CCCc3ccccc32)nnc1-c1cccs1 | -2% | 2% | 0% | -7% | -6% | 4%
COc1cc(N(C)C)c(OC)cc1C=O | 16µM* | / | / | / | / | 11µM*
Cc1ccc2c(=O)n3c(nc2c1)C(CC(C)C)NC(=O)c1ccc(Cl)cc1-3 (stereo not drawn) | / | 1% | / | -2% | / | /
COc1ccc(-c2csc(NC(CO)c3nc4ccccc4n3Cc3ccc(C)cc3)n2)cc1 (stereo not drawn) | 26µM* | / | -18% | / | -5% | ?
CCN1CCCC1Cn1c(-c2ccccc2)nc2c(NC3CCCCC3)nc(C)nc21 (stereo not drawn) | / | 6% | / | / | / | /
CCCN=C1N(C)C[C@@H]2[C@@H]3C(=O)N(C)C(=O)[C@@H]3[C@](C)(C(=O)OC)N12 | 8% | / | -10% | -9% | -8% | 6%
CN(C)CCC=C1c2ccccc2C=Cc2ccccc21 | ? | 11%[56.1 µM] | -24% | -5% | 9% | 15µM*
CCCCCc1ccc(OCCCC[n+]2ccc(C)cc2)c(CCCCC)c1 | 1µM* | -1% | -12% | -16% | 0% | 0.46µM*
O=S(=O)(Nc1ccc(N2CCOCC2)cc1)c1cc(Cl)ccc1Cl | -14% | / | -2% | -3% | 2% | 12µM*
COc1ccccc1CCc1nnc(CCC(=O)NCC[C@@H]2C[C@@H]3C=C[C@H]2C3)o1 | 15µM* | 2% | -8% | 2% | -10% | 18µM*
Cc1nc2sc(C(c3ccco3)N3CCN(C(c4ccccc4)c4ccccc4)CC3)c(O)n2n1 (stereo not drawn) | ? | -7% | -15% | -17% | -23% | 18µM*
Cc1ccc(C(=O)Oc2ccccc2N2C(=O)C3C4CCC(C4)C3C2=O)cc1 (stereo not drawn) | -9% | -3% | 8% | -3% | -4% | -14%
Cc1ccc(CNC(=O)c2ccc(CSCc3ccc(Cl)cc3)o2)cc1 | ? | 3% | / | -6% | 11% | 16µM*
Cc1ccc(S(=O)(=O)N2CC(O)C[C@H]2C(=O)OCC(=O)c2ccccc2)cc1 (stereo partly drawn) | 4% | 0% | -6% | 3% | -4% | 2%
C=C1[C@H](C)CN(S(=O)(=O)C(C)(C)C)[C@H]1CCO | -25% | / | -25% | / | -14% | 1%
Cc1ccc(NC2=C(N3CCCCC3)C(=O)c3ccccc3C2=O)cc1 | 2.6µM* | -1% | -11% | -10% | -53% | 2.3µM*
O=[N+]([O-])c1ccc(O)c(N=Cc2sc3ccccc3c2O)c1 | 21µM* | 5% | 0% | -11% | 3% | 12µM*
Cc1cc(-c2nc3ncccc3o2)ccc1NC(=O)COc1cc(C)c(Cl)c(C)c1 | -5% | 0% | / | 0% | 11% | 2%
O=C(c1ccccc1)N1CCN(C(=O)c2ccccc2Br)CC1 | -12% | 2% | 0% | -5% | -3% | 6%
O=S(Cc1ccccc1)CC(O)(c1ccc(Cl)cc1)c1ccc(Cl)cc1 (stereo not drawn) | ? | 3% | -1% | 18% | -3% | ?
CC1CCN(CCNC(=S)Nc2ccc(Cl)cc2)CC1 | ? | 3% | -11% | 0% | -12% | -23%
O=C(/C=C/c1cccnc1)c1ccccc1O | ? | / | -21% | -7% | ? | ?
Clc1cccc2c1Sc1ccccc1CC2N1CCNCC1 (stereo not drawn) | 18µM* | 0% | -9% | -8% | -6% | 18µM*
SMILES | TDP1 cell CPT | TDP1 inh | PLK1 PBD inh | GCN5L2 inh | VDR inh | TDP1 cell noCPT
COc1cc(C(=O)NCC(=O)N2CCN(S(=O)(=O)c3ccccc3C(F)(F)F)CC2)cc(OC)c1OC | ? | -2% | -3% | 2% | -9% | ?
Nc1nc2ccc(NC(=O)c3ccco3)cc2s1 | 8% | 9% | ? | -6% | 3% | -17%
O=C1C(Br)=C(c2ccccc2)C(c2ccccc2)=C1c1ccccc1 | 0.58µM* | / | 2.7µM* | / | ? | 0.92µM*
CC1C(=O)N(Cc2cn(CC3CCCCC3)nn2)CCS(=O)(=O)N1Cc1ccc(-c2ccc(Cl)c(Cl)c2)cc1 (stereo not drawn) | 10µM* | / | -2% | / | / | 9.2µM*
c1cc[n+](CCCC[n+]2ccccc2)cc1 | 3% | 2% | -11% | -26% | 0% | 9%
CCCCN(Cc1ccccc1)S(=O)(=O)c1cc2c(cc1Br)CC(C)N2C(C)=O (stereo not drawn) | 18µM* | / | 0% | / | -5% | 18µM*
O=c1nc(N2CCCCC2)nc(Nc2ccccc2)[nH]1 | ? | 1% | -5% | 6% | -21% | -11%
COc1cccc(-c2ccnc3c(-c4ccccc4)c(C)nn23)c1 | ? | / | / | -10% | -10% | ?
CCc1nc2c(OCC3COc4ccccc4O3)cccn2c1N(C)C(=O)c1cccs1 (stereo not drawn) | ? | / | -9% | / | / | ?
COc1ccc(-c2oc(=O)c3cc(OC)c(OC)cc3c2/C=C/c2cccc([N+](=O)[O-])c2)cc1 | 8.2µM* | -7% | -19% | 3% | 2% | 9.2µM*
COC(=O)c1ccc(OCC2c3cc(OC)c(OC)cc3CCN2C(=O)Cc2ccc(OC)c(OC)c2)cc1 (stereo not drawn) | 23µM* | 10% | / | -13% | -5% | ?
COc1cc(Cl)c(C)cc1NC(=O)c1cnn(-c2ccc(F)cc2F)c1C1CCN(C(=O)OC(C)(C)C)CC1 | ? | 7% | / | -1% | 11% | ?
C/C(=N/NC(=O)c1cccs1)c1ccco1 | -7% | -3% | 2% | 0% | 0% | -19%

Screening results as filed in PubChem.
